Drawing on PubChem BioAssay (Tox21), this text covers Potency and outcome for ten molecules.

Assay [1] in a line: qHTS assay to identify small molecule agonists of the vitamin D receptor (VDR) signaling pathway - cell viability counter screen (AID 743224). Also: nearly all actives have a fitted effect of over 50% in size. The method in brief:
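Plated VDR-bla cells (4 h, 37C) received compound, incubated 16 h, then LiveBLAzer substrate 2 h RT; CellTiter-Glo added afterwards, luminescence read at 30 min.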

Assay [2] can be described thus: qHTS assay to identify small molecule antagonists of the vitamin D receptor (VDR) signaling pathway - cell viability counter screen (AID 743225). Also: nearly all actives have a fitted effect of over 50% in size. Also: potency is read from the fitted curve at half-maximal effect. In short, it runs like this:
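Parallel cytotoxicity test: VDR-UAS-bla HEK 293T, 3 nM (final) 1-alpha,25-dihydroxyvitamin D3 with test compound, 16 h, 37C. Endpoint is CellTiter-Glo luminescence in the same wells.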

Assay [3] can be described thus: qHTS assay to identify small molecule agonists of the NFkB signaling pathway - cell viability counter screen (AID 1159515; calls by dose curve; also: nearly all actives have a fitted effect of over 55% in size; also: potency is read from the fitted curve at half-maximal effect). In short, it runs like this: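 Using the same wells as the NFkB reporter read, ME-180 NFkB-bla cells given compounds for 5 hr were assessed for viability via CellTiter-Glo, with luminescence taken after a 30 min room-temperature incubation.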

A short description of assay [4]: qHTS assay to identify small molecule agonists of the endoplasmic reticulum stress response signaling pathway - cell viability counter screen (AID 1159517; calls by dose curve;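 also: HeLa cells carrying an ER stress response element beta-lactamase reporter; nearly all actives have a fitted effect of over 50% in size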). In short, it runs like this:
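CellTiter-Glo was added to wells already read for beta-lactamase FRET, and luminescence was recorded 30 min later. Cells: ESRE-bla HeLa, 1,500 per well, compound exposure 5 hr at 37 C.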

Assay [5] is described as follows: qHTS assay to identify small molecule antagonists of the retinoid-related orphan receptor gamma (ROR-gamma) signaling pathway - cell viability counter screen (AID 1159520). Also: nearly all actives have a fitted effect of over 50% in size. In short, it runs like this:
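Tet-on ROR gamma CHO cells (1,000/well) were plated 4 hr, given compounds in DMSO for 2 hr at 37 C, then induced with 1 uM final doxycycline for 16 hr. Viability was read as ATP by CellTiter-Glo luminescence after 30 min.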

For assay [6], the target named is Nuclear receptor ROR-gamma (Homo sapiens) (UniProt P51449). In words: qHTS assay to identify small molecule antagonists of the retinoid-related orphan receptor gamma (ROR-gamma) signaling pathway (AID 1159521). In short, it runs like this: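 Decreased RORE-driven luciferase luminescence indicates antagonism. Tet-on RORγ CHO cells received compound, then 1 uM final doxycycline 2 h later; signal read after 16 h incubation.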

Assay [7] in a line: qHTS assay to identify small molecule agonists of the AP-1 signaling pathway - cell viability counter screen (AID 1159525; calls by dose curve; also: nearly all actives have a fitted effect of over 55% in size). In short, it runs like this: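 ME-180 AP-1-bla, 2500 cells/well, Opti-MEM + 0.5% dialyzed FBS; overnight 37 °C; cpd 15-pt titration, 5 h 37 °C; CellTiter-Glo 30 min RT; luminescence read; normalised to TOAB and DMSO controls.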
Assay [8] in a line: qHTS assay to identify small molecule agonists of the AP-1 signaling pathway (AID 1159526; calls by dose curve).
In assay [9] the target is Retinoic acid receptor RXR-alpha (Homo sapiens) (UniProt P19793). The experiment in a line: qHTS assay to identify small molecule agonists of the RXR signaling pathway (AID 1159527; calls by dose curve; also: nearly all actives have a fitted effect of over 35% in size). The method in brief: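 16 hr incubation of compound-treated RXR-alpha-UAS-bla HEK 293T cells (2% charcoal-stripped FBS, 37 C) preceded a 2 hr room-temperature LiveBLAzer FRET substrate step and blue/green fluorescence measurement.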
Chain of Retinoic acid receptor RXR-alpha (Homo sapiens) (P19793 whole entry, looked up): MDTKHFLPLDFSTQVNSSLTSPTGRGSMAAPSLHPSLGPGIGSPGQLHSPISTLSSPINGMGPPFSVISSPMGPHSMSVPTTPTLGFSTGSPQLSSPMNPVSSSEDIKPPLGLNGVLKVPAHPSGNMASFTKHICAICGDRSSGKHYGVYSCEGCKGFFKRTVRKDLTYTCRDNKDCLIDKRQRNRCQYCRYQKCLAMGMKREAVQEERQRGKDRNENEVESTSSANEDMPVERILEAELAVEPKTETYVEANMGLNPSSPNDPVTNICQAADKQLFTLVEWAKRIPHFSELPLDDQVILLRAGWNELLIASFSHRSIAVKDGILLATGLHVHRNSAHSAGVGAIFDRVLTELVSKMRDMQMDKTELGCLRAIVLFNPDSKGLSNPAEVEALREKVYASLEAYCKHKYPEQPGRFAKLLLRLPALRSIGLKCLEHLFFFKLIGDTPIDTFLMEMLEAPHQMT

The nature of assay [10]: qHTS assay to identify small molecule antagonists of the retinoid acid receptor (RAR) signaling pathway - cell viability counter screen (AID 1159551). Also: nearly all actives have a fitted effect of over 35% in size. In short, it runs like this:
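Retinol-stimulated (1 uM final) C3RL4 cells, compound 6 h, 37 C; readout CellTiter-Glo luminescence (ATP) after 30 min RT incubation.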

Assay [11] in a line: qHTS assay to identify small molecule antagonists of the retinoic acid receptor (RAR) signaling pathway (AID 1159552; also: nearly all actives have a fitted effect of over 50% in size; also: potency is read from the fitted curve at half-maximal effect). In short, it runs like this: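 C3RL4 RARE-luc cells, overnight plating; retinol 1 uM final added right after compound; 6 hr 37 C; luciferase read at 30 min RT.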
Assay [12] is described as follows: qHTS assay to identify small molecule agonists of the retinoic acid receptor (RAR) signaling pathway (AID 1159553). Also: potency is read from the fitted curve at half-maximal effect. Particulars: C3RL4 RARE luciferase reporter, agonist, 6 h; activation: at 73.3 µM (top of the series) unless noted. In short, it runs like this:
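Reporter readout comes from luciferase under RARE control in C3RL4 cells; compound exposure lasts 6 hr at 37 C in 5% CO2, and luminescence is recorded following a 30 min room-temperature incubation with reagent.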

Assay [13] in a line: qHTS assay to identify small molecule agonists of the endoplasmic reticulum stress response signaling pathway (AID 1159516; active = well fitted activation curve with a large enough effect in the signal ratio in the repeat runs, not every such curve was filed as active; the % refers to the signal ratio). The method in brief:
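An ESRE-bla HeLa cell assay: compounds were pin-transferred from DMSO onto overnight-plated cells and left 5 hr at 37 C. Substrate was then loaded for 2 hr at room temperature before reading fluorescence at 460 nm and 530 nm.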

Assay [14] can be described thus: qHTS assay to identify small molecule agonists of the RXR signaling pathway - cell viability counter screen (AID 1159529). Also: nearly all actives have a fitted effect of over 50% in size. Also: potency is read from the fitted curve at half-maximal effect. The method in brief: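 In this parallel viability measure, GeneBLAzer RXR-alpha HEK 293T cells (2% charcoal-stripped FBS) were given a 5 hr preincubation, treated with compounds 16 hr at 37 C, and read by CellTiter-Glo luminescence.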
Assay [15] can be described thus: qHTS assay to identify small molecule antagonists of the estrogen related receptor (ERR) signaling pathway - cell viability counter screen (AID 1224818).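 Also: viability measured after 17.5 h of compound exposure.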 The method in brief: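 After a 6 h pre-incubation, ERR cells were dosed by pin tool with compounds, positive/negative controls or DMSO alone. Following 17.5 h at 37 C and 30 min with CellTiter-Fluor, fluorescence was recorded.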

The nature of assay [16]: qHTS assay to identify small molecule antagonists of the estrogen related receptor (ERR) signaling pathway (AID 1224819). The method in brief: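 Luminescence readout (One-Glo, 30 min, RT) of ERR cell line after 18 h compound exposure at 37 C; cells seeded 2,000/well, pre-incubated 6 h, compounds pinned from DMSO stocks.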
Assay [17] is described as follows: qHTS assay to identify small molecule agonists of the estrogen related receptor (ERR) signaling pathway (AID 1224820). The method in brief:
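Cells: ERR line from NTP, 2,000/well. Pre-incubation 6 h, 37 C/5% CO2. Compound (DMSO) pin transfer, 18 h 37 C. One-Glo, 30 min RT, luminescence.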

Assay [18] deals with estrogen-related receptor alpha (ERRalpha) with PGC-1alpha coactivator, human. In words: qHTS assay to identify small molecule antagonists of the estrogen related receptor signaling pathway with the pleiotropic PPARgamma coactivator (PGC) (AID 1224821; calls by dose curve). In short, it runs like this:
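Luminescent read-out (One-Glo, 30 min at room temperature) following 18 h treatment of PGC/ERR cells at 37 C with compounds delivered in DMSO. Cells had settled 6 h at 37 C/5% CO2 before dosing.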

Assay [19] is described as follows: qHTS assay to identify small molecule antagonists of the estrogen related receptor signaling pathway with the pleiotropic PPARgamma coactivator (PGC) cell viability counter screen (AID 1224822). In short, it runs like this: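 PGC/ERR cells were plated at 2,000 per well and allowed 6 h to settle before compound addition. Following 17.5 h at 37 C, CellTiter-Fluor reagent was added and fluorescence was read 30 min later.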

Assay [20] can be described thus: qHTS assay to identify small molecule agonists of the estrogen related receptor signaling pathway with the pleiotropic PPARgamma coactivator (PGC) (AID 1224823). The method in brief:
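Steps: plate PGC/ERR cells at 2,000 cells/well; incubate 6 h, 37 C/5% CO2; pin-transfer compounds (DMSO); incubate 18 h, 37 C; add One-Glo; 30 min RT; read luminescence.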

Inconclusive results are not listed. Active and inactive are the calls of the source. Unless noted, calls follow the shape of the dose curve; as a rule, active = well fitted curve in the direction sought with a large enough effect in the repeat runs; inconclusive = weak or mixed curves; inactive = no such curve, though single readings can be large; an effect the other way counts as inactive or inconclusive.

Regarding `OC1CCC(C2CCCCC2)CC1` (stereo unspecified), the Potency result in assay [1], in assay [2], in [3], in [4], in [5] and in assay [6] was “inactive” each time. Moreover, the Potency result in assay [7], in [8], in assay [9], in assay [10], in [11] and in assay [12] was “inactive” each time.
As for `Nc1nc(N)nc(-c2cc(Cl)ccc2Cl)n1`, the Potency entry in assay [3], in [4], in [5], in [6], in assay [7] and in assay [8] was “inactive” throughout. For the same molecule, the Potency entry in assay [9] and in [10] was “inactive” throughout.
`C=CC(=O)Nc1cc2c(Nc3ccc(F)c(Cl)c3)ncnc2cc1OCCCN1CCOCC1`: the Potency result in [1], in [2] and in [13] was “inactive” in each case. The Potency in [3] is 15.1 µM (active); in assay [14], 4.77 µM (active); in assay [11], 7.5 µM (active).
In the case of `CN1CCCCC1CCN1c2ccccc2Sc2ccc(S(C)=O)cc21` (stereo unspecified), the Potency result in assay [1], in assay [2], in [3], in assay [13], in [7] and in assay [9] was “inactive” each time. Besides, the Potency entry in assay [10] and in assay [12] was “inactive” throughout.
`CC1(C)[C@@H](O)CC[C@]2(C)[C@H]3C(=O)C=C4[C@@H]5C[C@@](C)(C(=O)O)CC[C@]5(C)CC[C@@]4(C)[C@]3(C)CC[C@@H]12`: the Potency result in assay [2], in assay [3], in [13], in [9], in assay [14] and in [10] was “inactive” each time.
Regarding `Cc1c(C)c2c(c(C)c1O)CC[C@@](C)(CCC[C@H](C)CCC[C@H](C)CCCC(C)C)O2`, the Potency result in [1], in [2], in [3], in [4], in [5] and in [6] was “inactive” throughout. The Potency result in [7], in assay [8], in assay [14], in assay [10] and in assay [12] was “inactive” in each case.
Consider `O=c1oc2cc(O)ccc2c2oc3cc(O)ccc3c12`, for which the Potency result in assay [2], in assay [3], in [4], in assay [5], in [6] and in assay [7] was “inactive” in each case. For the same molecule, the Potency entry in assay [8], in assay [14], in [10] and in assay [11] was “inactive” throughout. In addition, the Potency in assay [12] was 52.2 µM (active).
`Cc1cc(C(C)(C)C)c(O)c(C)c1Cn1c(=O)n(Cc2c(C)cc(C(C)(C)C)c(O)c2C)c(=O)n(Cc2c(C)cc(C(C)(C)C)c(O)c2C)c1=O`: the Potency in assay [2] was 12.3 µM (active). Moreover, the Potency result in assay [3], in assay [4], in assay [5], in [6], in [7] and in assay [8] was “inactive” in each case. In addition, the Potency result in assay [9], in assay [10] and in assay [12] was “inactive” in each case.
On to `Nc1nc2c(ncn2COCCO)c(=O)[nH]1`, for which the Potency entry in assay [3], in assay [4], in assay [5], in [6], in assay [7] and in assay [8] was “inactive” each time. For the same molecule, the Potency result in [9], in assay [14], in assay [10], in assay [11], in [12] and in assay [16] was “inactive” each time. For the same molecule, the Potency result in assay [18] and in assay [19] was “inactive” each time. Besides, the outcome in assay [15], in assay [17] and in assay [20] was inactive.
In the case of `COC(=O)C1=C(C)NC(C)=C(C(=O)OCCN2CCN(C(c3ccccc3)c3ccccc3)CC2)C1c1cccc([N+](=O)[O-])c1` (stereo unspecified), the Potency result in [1], in assay [2], in assay [3], in assay [13], in [7] and in assay [14] was “inactive” throughout. Besides, in [10], the Potency entry is “inactive”.
